# According to PubChem BioAssay (NCATS):
# Records with an inconclusive call do not appear. Where a call stands in place of a potency, no number is given. For some assays here: Potency and affinity values are given separately. Calls of active or inactive are those of the source.
# What was measured:
# [1] = Ebola virus entry assay, blue channel fluorescence
# [2] = Ebola virus entry cell assay, ratio channel
# [3] = Ebola virus entry reporter assay, green channel fluorescence
# [4] = qHTS assay to identify small molecule inhibitors of chordoma cells - UCH-1 (AID 1259355; active means well fitted curve in the direction sought with a large enough effect; an effect the other way counts as inactive or inconclusive; further: nearly all actives have a fitted effect of over 55% in size); conditions: UCH-1 chordoma viability, CellTiter-Glo, 48 h, combination; series mostly up to 46.1 µM
# In short: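 Cells (800/well) were seeded and left overnight at 37 C, 5% CO2, then treated with drugs at 15 concentrations plus a combination mix of auranofin, camptothecin, doxorubicin, rubitecan and topotecan. Viability after 48hr was read by CellTiter-Glo luminescence.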
# [5] = qHTS assay to identify small molecule inhibitors of chordoma cells - UCH-2 (AID 1259356; active means well fitted curve in the direction sought with a large enough effect; an effect the other way counts as inactive or inconclusive); conditions: UCH-2 chordoma viability, CellTiter-Glo ATP luminescence, 48 h; series mostly up to 46.1 µM
# [6] = Immunotoxin (HA22) sensitization/mitigation study. Vehicle arm (PBS) (AID 1159510); conditions: cancer cells viability with PBS vehicle (HA22 study); series mostly up to 46.1 µM; further: potency means the concentration at half of the fitted maximal effect
# [7] = Immunotoxin (SS1P) sensitization/mitigation study. Vehicle arm (DMEM) (AID 1159513); conditions: cell viability with vehicle (DMEM); series mostly up to 46.1 µM; further: potency means the concentration at half of the fitted maximal effect
# [8] = High-throughput drug toxicity screening in the BPDCN cell line Gen2.2 (AID 1224824); conditions: Gen2.2 BPDCN cells; at 45.8 µM (top of the series) unless noted;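 further: cells exposed to compounds for 48 h before reading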
# In short: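 Gen2.2, 500 cells/well, phenol red-free RPMI/10% FBS/Pen-Strep; 48 h cpd, 37 °C/5% CO2; CTG lum, 15 min RT. Norm: DMSO = 100%, bortezomib 9.2 uM final = 0%.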
# [9] = High-throughput drug toxicity screening in the BPDCN cell line Cal-1 (AID 1224825); conditions: Cal-1 BPDCN cell viability, qHTS; at 45.8 µM (top of the series) unless noted
# In short: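 Cal-1 cells, 500 per well in phenol-red-free RPMI with 10% FBS, exposed to compounds for 48 hours at 37C, 5% CO2. Viability read by CellTiter-Glo luminescence; percent activity normalized to DMSO (100%) and 9.2 uM bortezomib final (0%).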
# [10] = qHTS assay for measurement of the activity of small molecule inhibitors on Zika virus induced Caspase-3 activity in human iPSC derived neural progenitor cells (hNPCs) (AID 1224857; active means well fitted curve in the direction sought with a large enough effect; an effect the other way counts as inactive or inconclusive; further: nearly all actives have a fitted effect of over 65% in size); conditions: hNPCs ZIKV-induced caspase-3/7, Caspase-Glo luminescence, 6 h; series mostly up to 45.7 µM
# In short: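 Quantitative HTS format: human iPSC neural progenitors, 1 h compound pretreatment, ZIKV 2 FFU/cell for 6 h at 37 C. Percent inhibition derived from luminescent caspase-3/7 signal between uninfected and infected controls.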
# [11] = qHTS assay for measurement of the activity of small molecule inhibitors on Zika virus induced Caspase-3 activity in human astrocytoma cells (AID 1224859; active means well fitted curve in the direction sought with a large enough effect; an effect the other way counts as inactive or inconclusive); conditions: SNB-19 ZIKV-induced caspase-3/7, luminescence, 6 h; series mostly up to 45.7 µM
# In short: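 Readout is luminescence from Caspase-Glo 3/7 added after a 6 h ZIKV infection (2 FFU/cell) of compound-pretreated (1 h) SNB-19 cells; data expressed as % inhibition versus uninfected and infected wells.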
# [12] = qHTS Screen of the MIPE 4.0 Collection Against Ewings Sarcoma (RDES) (AID 1259252; active means well fitted curve in the direction sought with a large enough effect; an effect the other way counts as inactive or inconclusive; further: nearly all actives have a fitted effect of over 35% in size); conditions: RD-ES Ewing sarcoma viability, CellTiter-Glo, 48 h; series mostly up to 45.8 µM
# In short: (§1)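 Dose series incubated 48 h with cells in RPMI plus 5% FBS, glutamine and penicillin/streptomycin; cell viability then quantified via CellTiter-Glo.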
# [13] = qHTS Screen of the MIPE 4.0 Collection Against Ewings Sarcoma (EW8) (AID 1259255; active means well fitted curve in the direction sought with a large enough effect; an effect the other way counts as inactive or inconclusive; further: nearly all actives have a fitted effect of over 35% in size); conditions: EW8 Ewing sarcoma viability, CellTiter-Glo, 48 h; series mostly up to 45.8 µM
# In short: as §1
# [14] = Ebola virus entry assay, reporter ratio channel; AC50: Channel type: primary unless noted; outcome: Channel type: primary unless noted
# [15] = Ebola virus entry assay, blue channel (ratio component)
# [16] = qHTS Screen of the MIPE 4.0 Collection Against Ewings Sarcoma (TC71) (AID 1259253; active means well fitted curve in the direction sought with a large enough effect; an effect the other way counts as inactive or inconclusive; further: nearly all actives have a fitted effect of over 40% in size); conditions: TC71 Ewing sarcoma viability, CellTiter-Glo, 48 h; series mostly up to 45.8 µM
# In short: as §1
# [17] = qHTS Screen of the MIPE 4.0 Collection Against Ewings Sarcoma (TC32) (AID 1259256; active means well fitted curve in the direction sought with a large enough effect; an effect the other way counts as inactive or inconclusive; further: nearly all actives have a fitted effect of over 45% in size); conditions: TC32 Ewing sarcoma viability, CellTiter-Glo, 48 h; series mostly up to 45.8 µM
# In short: as §1
smiles,measurement,setting,value
CN[C@@H]1CCc2[nH]c3ccc(C(N)=O)cc3c2C1,outcome,[1],inactive
same,outcome,[2],inactive
CN1[C@@H]2CCC[C@@H]1CC(NC(=O)c1nn(C)c3ccccc13)C2 (some centres not stated),outcome,[1],inactive
same,outcome,[3],inactive
same,outcome,[2],inactive
C[C@]1(O)CC[C@H]2[C@@H]3CCC4=CC(=O)CC[C@]4(C)[C@@]3(F)[C@@H](O)C[C@@]21C,outcome,[1],inactive
same,outcome,[3],inactive
same,outcome,[2],inactive
C=CC1=C(C(=O)O)N2C(=O)[C@@H](NC(=O)/C(=N/OCC(=O)O)c3csc(N)n3)[C@H]2SC1 (stereo in doubt),outcome,[1],inactive
same,outcome,[3],inactive
same,outcome,[2],inactive
O=C1[O][Bi][O]c2ccccc21,outcome,[1],inactive
same,outcome,[3],inactive
same,outcome,[2],inactive
C=CC1=C(C(=O)O)N2C(=O)[C@@H](NC(=O)/C(=N\O)c3csc(N)n3)[C@H]2SC1 (stereo in doubt),outcome,[1],inactive
same,outcome,[2],inactive
CC(C)CN(C[C@@H](O)[C@H](Cc1ccccc1)NC(=O)O[C@H]1CO[C@H]2OCC[C@H]21)S(=O)(=O)c1ccc(N)cc1,outcome,[1],inactive
same,outcome,[2],inactive
Nc1nc(NC2CC2)c2ncn([C@@H]3C=C[C@@H](CO)C3)c2n1,outcome,[1],inactive
same,outcome,[3],inactive
same,outcome,[2],inactive
CO[C@H]1C=CO[C@@]2(C)Oc3c(C)c(O)c4c(O)c(c5c(c4c3C2=O)=NC2(CCN(CC(C)C)CC2)N=5)NC(=O)/C(C)=C\C=C/[C@H](C)[C@H](O)[C@@H](C)[C@@H](O)[C@@H](C)[C@H](OC(C)=O)[C@@H]1C,outcome,[1],inactive
same,outcome,[3],inactive
same,outcome,[2],inactive
CSCC[C@H](NC(=O)[C@H](Cc1ccc(OS(=O)(=O)O)cc1)NC(=O)[C@@H](N)CC(=O)O)C(=O)NCC(=O)N[C@@H](Cc1c[nH]c2ccccc12)C(=O)N[C@@H](CCSC)C(=O)N[C@@H](CC(=O)O)C(=O)N[C@@H](Cc1ccccc1)C(N)=O,outcome,[1],inactive
same,outcome,[2],inactive
NC(=O)CC[C@@H]1NC(=O)[C@H](Cc2ccccc2)NC(=O)[C@H](Cc2ccc(O)cc2)NC(=O)[C@@H](N)CSSC[C@@H](C(=O)N2CCC[C@H]2C(=O)N[C@@H](CCCN=C(N)N)C(=O)NCC(N)=O)NC(=O)[C@H](CC(N)=O)NC1=O,outcome,[1],inactive
same,outcome,[3],inactive
same,outcome,[2],inactive
CN[C@H](CC(C)C)C(=O)N[C@H]1C(=O)N[C@@H](CC(N)=O)C(=O)N[C@H]2C(=O)N[C@H]3C(=O)N[C@H](C(=O)N[C@@H](C(=O)O)c4cc(O)cc(O)c4-c4cc3ccc4O)[C@H](O)c3ccc(c(Cl)c3)Oc3cc2cc(c3O[C@@H]2O[C@H](CO)[C@@H](O)[C@H](O)[C@H]2O[C@H]2C[C@](C)(N)C(O)[C@H](C)O2)Oc2ccc(cc2Cl)[C@H]1O (some centres not stated),outcome,[1],inactive
same,outcome,[3],inactive
same,outcome,[2],inactive
Clc1ccc2c(c1)C(c1ccccc1)=NCc1nncn1-2,outcome,[1],inactive
same,outcome,[3],inactive
same,outcome,[2],inactive
same,outcome,[4],inactive
same,outcome,[5],inactive
Nc1nc2[nH]cc(CCc3ccc(C(=O)N[C@@H](CCC(=O)O)C(=O)O)cc3)c2c(=O)[nH]1,outcome,[1],inactive
same,outcome,[3],inactive
same,outcome,[2],inactive
same,Potency,[6],0.059 µM (active)
same,Potency,[7],0.187 µM (active)
CCN(CC)C(=O)[C@]1(c2ccccc2)C[C@@H]1CN,outcome,[1],inactive
same,outcome,[3],inactive
same,outcome,[2],inactive
CC(C)C[C@H](CN)CC(=O)O,outcome,[1],inactive
same,outcome,[3],inactive
same,outcome,[2],inactive
same,"cell viability, % of control (lower = more cytotoxic)",[8],401%
same,viability (% of control),[9],132%
same,outcome,[10],inactive
same,outcome,[11],inactive
same,Potency,[12],inactive
same,outcome,[13],inactive
same,outcome,[5],inactive
CCCCCN(C)CCC(O)(P(=O)(O)O)P(=O)(O)O,outcome,[1],inactive
same,outcome,[3],inactive
same,outcome,[2],inactive
same,outcome,[10],inactive
same,outcome,[4],inactive
same,outcome,[5],inactive
CCOC(=O)C1=C[C@@H](OC(CC)CC)[C@H](NC(C)=O)[C@@H](N)C1,outcome,[1],inactive
same,outcome,[3],inactive
same,outcome,[2],inactive
Nc1ccn([C@@H]2CS[C@H](CO)O2)c(=O)n1,outcome,[1],inactive
same,outcome,[2],inactive
Cc1c(N)nc([C@H](CC(N)=O)NC[C@H](N)C(N)=O)nc1C(=O)N[C@H](C(=O)N[C@H](C)[C@@H](O)[C@H](C)C(=O)N[C@H](C(=O)NCCc1nc(-c2nc(C(=O)NCCCCN=C(N)N)cs2)cs1)[C@@H](C)O)[C@@H](O[C@@H]1O[C@@H](CO)[C@@H](O)[C@H](O)[C@@H]1O[C@H]1O[C@H](CO)[C@@H](O)[C@H](OC(N)=O)[C@@H]1O)c1cnc[nH]1,outcome,[1],inactive
same,outcome,[2],inactive
COCC1=C(C(=O)OC(C)OC(=O)OC(C)C)N2C(=O)[C@@H](NC(=O)/C(=N\OC)c3csc(N)n3)[C@H]2SC1 (some centres not stated),outcome,[1],inactive
same,outcome,[2],inactive
COc1cc(C)c(/C=C/C(C)=C/C=C/C(C)=C/C(=O)O)c(C)c1C,outcome,[1],inactive
same,outcome,[2],inactive
Nc1nc(Cl)nc2c1ncn2[C@H]1C[C@H](O)[C@@H](CO)O1,outcome,[1],inactive
same,outcome,[2],inactive
same,Potency,[6],9.59 µM (active)
same,Potency,[7],48.1 µM (active)
CN[C@@H](C)Cc1ccccc1,outcome,[1],inactive
same,outcome,[2],inactive
C[N+]1(C)[C@@H]2CC(OC(=O)C(O)(c3cccs3)c3cccs3)C[C@H]1[C@@H]1O[C@@H]12 (some centres not stated),outcome,[1],inactive
same,outcome,[2],inactive
CC(C)NCC(O)c1cc(O)cc(O)c1 (configuration not stated),outcome,[14],inactive
same,outcome,[15],inactive
C[C@]12CC[C@@H]3c4ccc(OC(=O)N(CCCl)CCCl)cc4CC[C@H]3[C@@H]1CC[C@@H]2OP(=O)(O)O,outcome,[1],inactive
same,outcome,[2],inactive
same,"cell viability, % of control (lower = more cytotoxic)",[8],99.3%
same,viability (% of control),[9],82.9%
same,outcome,[10],inactive
same,outcome,[11],inactive
same,Potency,[12],inactive
same,Potency,[16],inactive
same,outcome,[13],inactive
same,Potency,[17],inactive
